# Test results: PubChem BioAssay (NCATS)
# Values joined by “and” are separate entries in the source; they are usually repeats but may differ in a detail not shown here. Equal values may be shown once. A number with no mark means an inactive call. Inconclusive results are not listed. Active and inactive are the calls of the source. Unless noted, the call rests on the fitted dose curve.
# Target: Alpha-galactosidase A (Homo sapiens) (UniProt P06280)
# Experiment: Counterscreen for Glucocerebrosidase Inhibitors: qHTS Assay for Human alpha-Galactosidase at pH 4.5 (AID 992; active means well fitted curve in the direction sought with a large enough effect; an effect the other way counts as inactive or inconclusive; further: 0% is about no effect)
# Settings: purified enzyme, fluorogenic substrate; series mostly up to 76.9 µM; activity change, negative = inhibition: at the top concentration
# Outline: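 Fluorogenic 1536-well qHTS at pH 4.5 (citrate, Tween-20): 2 nM enzyme, 80 uM 4-MU-alpha-galactoside, 20 min room temperature, NaOH/glycine stop. Titration 0.7 nM to 77 uM, data normalized to no-enzyme and full-activity controls, Hill-fitted AC50.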
# Alpha-galactosidase A (Homo sapiens), sequence (P06280 whole entry, looked up): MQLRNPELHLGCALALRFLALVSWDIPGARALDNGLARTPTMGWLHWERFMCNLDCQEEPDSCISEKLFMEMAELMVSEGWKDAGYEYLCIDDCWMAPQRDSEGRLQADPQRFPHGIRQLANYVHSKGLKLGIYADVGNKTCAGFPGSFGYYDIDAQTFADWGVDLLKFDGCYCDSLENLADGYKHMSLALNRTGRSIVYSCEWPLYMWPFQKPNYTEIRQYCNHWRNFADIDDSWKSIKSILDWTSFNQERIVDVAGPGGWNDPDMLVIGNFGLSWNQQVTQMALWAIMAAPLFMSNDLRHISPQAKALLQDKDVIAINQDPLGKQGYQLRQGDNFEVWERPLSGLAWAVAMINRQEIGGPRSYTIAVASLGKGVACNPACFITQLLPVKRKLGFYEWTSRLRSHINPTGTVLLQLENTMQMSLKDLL
Compound,outcome,"activity change, negative = inhibition [%]"
CC(C)NC[C@@H](O)COc1cccc2ccccc12,inactive,–
C[N+]1(CCCCC[N+]2(C)CCCC2)CCCC1,–,-0.303
CNCCC=C1c2ccccc2CCc2ccccc21,–,-2.79

# Target: alpha-glucosidase (Oryza sativa, rice) (UniProt Q653V4)
# Experiment: Counterscreen for Glucocerebrosidase Inhibitors: qHTS Assay for Rice alpha-Glucosidase at pH 5.0 (AID 997; active means well fitted curve in the direction sought with a large enough effect; an effect the other way counts as inactive or inconclusive;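 further: 0% = full activity with enzyme and -100% = basal without enzyme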)
# Settings: rice alpha-glucosidase enzyme activity; series mostly up to 76.9 µM; activity change, negative = inhibition: at the top concentration
# Outline: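 Endpoint fluorogenic assay at pH 5.0: compounds (0.7 nM to 77 uM) titrated against 4 nM rice enzyme and 400 uM 4-MU-alpha-glucoside for 20 min at room temperature; NaOH/glycine stop, read ex 365/em 440 nm, Hill-fitted AC50.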
Compound,outcome,"activity change, negative = inhibition [%]"
CC(C)NC[C@@H](O)COc1cccc2ccccc12,inactive,–
C[N+]1(CCCCC[N+]2(C)CCCC2)CCCC1,–,-2.26
CNCCC=C1c2ccccc2CCc2ccccc21,–,-2

# Test system: not listed separately
# Experiment: qHTS Assay for Lipid Storage Modulators (AID 1519); further: on the % scale 0 is the no-effect control and ±100 the full control effect
# Settings: Drosophila S3 cells, BODIPY lipid droplet/cell ratio, laser cytometry; at 25.7 µM (top of the series); cells loaded with oleic acid
# Outline: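 Cells seeded at 5,000 per well were treated with compounds over a concentration series and loaded with oleic acid (400 uM, as added). Lipid droplet fluorescence (488 nm excitation, 500-530 nm channel) was read by laser-scanning cytometry and normalized to 20 uM Triacsin C.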
row,Compound,"activity change, negative = inhibition"
1,Nc1nc2ncc(CNc3ccc(C(=O)N[C@@H](CCC(=O)O)C(=O)O)cc3)nc2c(=O)[nH]1,-2.19%
2,CC(C)NC[C@@H](O)COc1cccc2ccccc12,-1.02% and 0.265% and -0.0202%
3,COc1ccc(CCN2CCC(Nc3nc4ccccc4n3Cc3ccc(F)cc3)CC2)cc1,-7.48%
4,CN1CCN(CCCN2c3ccccc3Sc3ccc(S(=O)(=O)N(C)C)cc32)CC1,-2.96%
5,CC(=O)N(O)CCCCCNC(=O)CCC(=O)N(O)CCCCCNC(=O)CCC(=O)N(O)CCCCCN,-1.65%
6,CN1CCN(C(c2ccccc2)c2ccccc2)CC1,-2.7%
7,C[N+]1(CCCCC[N+]2(C)CCCC2)CCCC1,-1.41%
8,O=C1c2ccccc2C(=O)C1c1ccccc1,-0.708%
9,Oc1c(I)cc(Cl)c2cccnc12,-3.26%
10,CNCCC=C1c2ccccc2CCc2ccccc21,-2%
11,CCN(CCCc1ccccc1)CCCc1ccccc1,-2.55%
12,Cc1c(N(C)CS(=O)(=O)O)c(=O)n(-c2ccccc2)n1C,0.216%
